Most compounds without a hit are left out; they make up all but 2.4% or so of the library.
D2 ag-1: agonists of human D2 dopamine receptor (beta-arrestin) | P14416 | DiscoveRx PathHunter D2 beta-arrestin, luminescence, 90 min; 100% = 57 uM dopamine signal | activation, % (no concentration beside the values) | hit rate 0.084% among 360,000 | AID 624465; in the data active means activation above about 40%
Target sequence (P14416 whole entry, looked up): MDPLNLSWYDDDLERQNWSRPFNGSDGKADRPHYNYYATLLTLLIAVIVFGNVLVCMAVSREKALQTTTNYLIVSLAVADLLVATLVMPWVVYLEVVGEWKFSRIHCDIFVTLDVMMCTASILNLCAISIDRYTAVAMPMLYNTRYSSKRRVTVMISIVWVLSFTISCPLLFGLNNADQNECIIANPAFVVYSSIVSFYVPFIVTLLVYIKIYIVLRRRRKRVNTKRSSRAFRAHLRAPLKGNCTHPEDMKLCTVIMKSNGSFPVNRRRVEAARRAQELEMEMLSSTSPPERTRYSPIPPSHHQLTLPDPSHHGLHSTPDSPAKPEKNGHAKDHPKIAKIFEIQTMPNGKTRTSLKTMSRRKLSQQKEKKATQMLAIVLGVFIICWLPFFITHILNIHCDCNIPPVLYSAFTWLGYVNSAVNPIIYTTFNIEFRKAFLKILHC
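Agonist mode: compounds alone added to overnight-plated D2 PathHunter cells for 90 min at 37 C, with 57 uM final dopamine (EC100) defining full response. Beta-arrestin recruitment detected by chemiluminescent reagent, read after 1 h at ambient temperature.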
D2 ag-2: activates the human D2 dopamine receptor; AID 485358; P14416; HEK293 T-REx D2 cells, calcium flux agonist mode; activation, % at 2 µM; hit rate 0.53% among 340,000;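 active means activation over 3 SD above normal in the single-dose calcium agonist read, cut at about 30% in these data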
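Calcium-flux readout, 1 cycle/sec over 180 s following compound pin transfer, in inducible HEK293 Trex D2 cells (force-coupled); dopamine controls included. Positive calcium responses during this window marked compounds as potential agonists.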
D2 PAM-1: positive allosteric modulators of human D2 dopamine receptor; P14416; HEK293 T-REx D2, calcium flux, EC20 dopamine potentiation; potentiation, % at 10 µM; hit rate 0.34% among 340,000;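 active means potentiation over 3 SD above the plate norm, cut at about 30% in these data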
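Potentiation of an EC20 dopamine calcium response measured kinetically over 180 s, after a preceding 180 s compound-only read flagging agonists. Cells: inducible Hek293 Trex D2 line, 4000/well, cultured overnight at 30 C before dye loading.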
D2 antagonist: antagonizes the human D2 dopamine receptor; HEK293 TREx D2 cells, calcium flux, dopamine EC80; P14416; inhibition, % at 10 µM; hit rate 2% among 340,000; in the data active means inhibition above about 30%; inactive means below that, where a call was filed
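Dopamine at EC80 is the agonist stimulus; test compounds precede it by 180 s. Calcium flux read kinetically in a force-coupled, inducible HEK293 T-REx D2 cell line.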
D2 PAM-2: potentiates the human D2 dopamine receptor allosterically | DiscoveRx D2 beta-arrestin cells, luminescence, 90 min; 100% = 57 uM dopamine signal | potentiation, % (no concentration beside the values) | hit rate 0.23% among 360,000; in the data active means potentiation above about 50%
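PathHunter D2 cells, attached overnight at 37 deg C, received compound in DMSO plus dopamine at EC20 (50 nM final) for 90 min at 37 deg C. Beta-arrestin recruitment was read as luminescence after 1 h with detection reagent at ambient temperature.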
Numbers stand for hits; n = inactive; u = inconclusive; x = no result shown; ! = repeats disagree.

SMILES	D2 ag-1	D2 ag-2	D2 PAM-1	D2 antagonist	D2 PAM-2
CSc1cccc(NC(=O)/C=C/c2ccccc2)c1	n	n	n	39	n
CN1CCN(c2nc(-c3cccs3)nc3ccccc23)CC1	n	n	n	32	n
N/C(Cc1cccc2ccccc12)=N\OC(=O)c1ccccc1F	u	n	n	n	60.9
Cc1c(/C=C(\C#N)C(=O)NCc2ccccc2)cc(C#N)n1C	n	n	n	37	n
CCOC(=O)c1c(C)nn(-c2ccc(NC(=O)/C=C/C(=O)O)cc2)c1C	n	n	n	n	n
O=C(Cc1ccccc1)NCCc1csc2nc(-c3ccc(Cl)cc3)nn12	x	n	n	x	x
O=c1c2cc(N3CCOCC3)ccc2[nH]c(=S)n1CCCN1CCCCCC1	n	n	n	38.7	n
CCCCN1C(=O)c2ccc(C(=O)Nc3ccccc3N3CCOCC3)cc2C1=O	n	n	n	44	n
CCCN(CCC)CCNC(=O)c1cc2c(=O)oc3ccc(C)cc3c2s1	x	n	n	x	x
CCN1CCC(NC(=O)Nc2ccccc2C(=O)OC)CC1	n	n	n	n	n
CCCN1CCN(CCNC(=O)Nc2ccccc2Cl)CC1	n	n	n	n	n
OCC1(Cc2ccccc2)CCCN(Cc2ccc(-c3ccco3)cc2)C1 (stereo not given)	n	n	n	54	n
O=S(=O)(c1ccc(Cl)cc1)c1nc(-c2cccs2)oc1SCc1ccc(F)cc1	x	x	n	x	x
Cc1ccc2nc(Nc3ccccc3)c(C=O)c(=O)n2c1	n	n	37	n	n
O=C(NCCOc1ccccc1)c1ccc2c(c1)S(=O)(=O)c1cc(Cl)ccc1C2=O	n	x	x	x	73
COCCn1c(=O)[nH]c2cc(C(=O)NCCN3CCN(c4ccccc4F)CC3)ccc2c1=O	u	83.0	n	96.4	n
COc1ccc(/C=C2\SC(=O)N(CCNC(=O)C3CC(=O)N(c4ccccc4)C3)C2=O)cc1 (stereo not given)	n	n	37	n	n
Cc1sc(NC(=O)c2cccs2)c(C(=O)OC(C)C)c1C	n	n	n	31.3	n
CCOC(=O)c1ccc(NC(=O)c2c(NCc3cccs3)sc3c2CCCCC3)cc1	x	n	n	x	x
COC(=O)/C(=C/c1ccc(OC)cc1)NC(=O)c1ccco1	n	n	n	n	n
Cc1nn(CC(=O)NCC(C)c2ccccc2)c(=O)c2cc3ccccc3n12 (stereo not given)	x	n	n	x	x
CCOC(=O)C(C(=O)OCC)C(Nc1cccc(Br)c1)c1ccccc1 (stereo not given)	n	n	n	n	n
CC1=Nc2cccc3cccc(c23)N1	n	n	n	n	56
CCCC(=O)Oc1ccc2c(C)cc(=O)oc2c1	n	n	n	n	n
COc1cccc(NC(=S)Nc2cc(C)cc(C)n2)c1	n	n	n	44	n
SMILES	D2 ag-1	D2 ag-2	D2 PAM-1	D2 antagonist	D2 PAM-2
CCN1CCC(NC(=O)Nc2cccc(C(F)(F)F)c2)CC1	n	n	n	37	n
CCc1ccc(CNC(=O)c2sc3ncccc3c2-n2c(C)ccc2C)cc1	x	n	n	x	x
COc1ccccc1N1CCN(CCCn2c(=S)[nH]c3ccccc3c2=O)CC1	n	n	n	82.4	n
CC(C)c1ccc(C2c3c(-c4ccccc4O)n[nH]c3C(=O)N2CCc2ccccc2)cc1 (stereo not given)	x	n	n	x	x
C=CCN1C(=O)N/C(=C/c2ccc(C)o2)C1=O	n	39.2	n	n	n
Cc1ccc(N2CCN(C(=O)Nc3cn(CC(C)C)c(=O)c4ccccc34)CC2)c(C)c1	x	n	n	x	x
COc1ccc(N2CCN(C(=O)COc3ccccc3C#N)CC2)cc1	x	n	n	x	x
Cc1ccc(CN2C(=O)CCSc3ccc(Cl)cc32)cc1	n	n	n	n	n
Cc1cc(=O)oc2c(C)c(OCC(=O)Nc3cccnc3)ccc12	n	n	n	36	n
O=C(c1ccc(C(=O)N2CCCCCC2)cc1)N1CCCCCC1	n	n	32	n	n
CCn1c2ccccc2c2nnc(N3CCN(c4ccc(OC)cc4)CC3)nc21	x	n	n	x	x
COCCCN1C(=O)C(O)=C(C(C)=O)C1c1cccc(F)c1 (stereo not given)	n	n	n	36.8	n
CC(C)NC(=O)Cc1ccc(Br)cc1	n	n	n	n	n
CCOc1ccccc1NC(=O)NNS(=O)(=O)c1ccc([N+](=O)[O-])cc1	n	n	n	n	n
COC(=O)CCNCCSc1nnc(-c2ccco2)n1Cc1ccccc1	n	n	n	33	n
O=C(NCc1ccccc1Cl)c1ccc(CSc2nc3ccncc3[nH]2)cc1	n	n	n	n	n
CC(C)CCN(Cc1ccco1)C(=O)Cn1ncc2c([nH]c3ccccc32)c1=O	x	n	n	x	x
COc1ccc(CN2CCN(Cc3cccc(Oc4ccccc4)c3)CC2)c(OC)c1OC	n	n	n	33.9	n
c1ccc(-c2nnc3n2N=C(c2ccc4c(c2)OCO4)CS3)nc1	n	n	n	n	n
NC1=NC2(CCN(Cc3ccccc3)CC2)n2c(nc3ccccc32)N1	n	n	n	43.2	n
COc1ccccc1-c1nc(SCC(=O)Nc2ccc(C)c(C)c2)n[nH]1	x	n	n	x	x
CN(CCNC(=O)C1CCC(=O)N(Cc2cccc(F)c2)C1)CCc1ccccc1 (stereo not given)	n	n	n	n	n
CC(OC(=O)/C=C/c1ccccc1)C(=O)N1CCc2ccccc21 (stereo not given)	n	x	n	30	n
Cc1cccc(-c2nc3scc(CCNS(=O)(=O)c4ccc(F)cc4C)n3n2)c1	x	n	n	x	x
Cc1c(-c2ccccc2)n(-c2ccccc2O)c2nc3c(c(=O)n(C)c(=O)n3C)n12	x	n	n	x	x
SMILES	D2 ag-1	D2 ag-2	D2 PAM-1	D2 antagonist	D2 PAM-2
COc1nc(OC)nc(N2CCC(C(=O)NCC3CCCCC3)CC2)n1	n	n	n	n	n
CN(CCC#N)C(=O)Cn1nc(Cc2ccncc2)c2ccccc2c1=O	n	n	n	35.2	n
COc1cc(/C=C2/CCC/C(=C\c3cc(O)c(OC)c(Cl)c3)C2=O)cc(Cl)c1O	n	n	37.7	n	n
CC(=O)c1ccc(N2CCN(S(=O)(=O)c3c(C)nc4sc(C)cn4c3=O)CC2)cc1	x	x	n	x	x
Cc1ccc(S(=O)(=O)Nc2cc(=O)[nH]c3c2CCC3)cc1	n	n	n	37.0	n
CSc1ccc2c(c1)N(CCC1CCCCN1C)c1ccccc1S2 (stereo not given)	n	n	n	98.1	n

From PubChem
